In PubChem BioAssay (EPA / NIEHS):
Results filed as inconclusive are left out. Active and inactive are the calls of the source. How the source made its calls: active means hit-call score of the fitted dose curve at least 0.9, where 1 is the maximum; inconclusive means response in the unintended direction; inactive means score below 0.9.

molecular target: Glucocorticoid receptor (Homo sapiens) (UniProt P04150); experiment: NVS_NR_hGR: NovaScreen (NVS) Nuclear Receptor Binding Assay for human Glucocorticoid Receptor (GR) (AID 2283363)
Description: NVS_NR_hGR is a biochemical, single-readout assay that uses extracted gene-proteins in a cell-free assay. Measurements were taken 16 hours after chemical dosing in a 96-well plate.NVS_NR_hGR is one of one assay component(s) measured or calculated from the NVS_NR_hGR assay. It is designed to make measurements of radioligand binding, a form of binding reporter, as detected with scintillation counting signals by Filter-based radiodetection technology.Data from the assay component NVS_NR_hGR was analyzed into 1 assay endpoint. This assay endpoint, NVS_NR_hGR, was analyzed in the positive analysis fitting direction relative to DMSO as the negative control and baseline of activity. Using a type of binding reporter, loss-of-signal activity can be used to understand changes in the binding as they relate to the gene NR3C1. Furthermore, this assay endpoint can be referred to as a primary readout, because the performed assay has only produced 1 assay endpoint. To generalize the intended target to other relatable targets, this assay endpoint is annotated to the nuclear receptor intended target family, where the subfamily is steroidal.
Binding assays used specific radioligands (tritiated, iodinated) with non-radioactive competitive displacement ligands in agonist or antagonist protocols (as indicated) and various reference compounds and inhibitors to titrate specific binding to receptors and transporters. Most enzyme assays (CYPs, kinases, phosphatases, proteases, HDACs) used recombinant protein and specific substrates (fluorescence mostly, some colorimetric and radioactive) and inhibitors, followed by a biochemical separation of substrate and product. All assays for the biochemical HTS were initially run in duplicate at a single concentration (10 uM for CYP450 assays and 25 uM for all others). […] Each assay was run with positive and negative controls, and concurrent controls on every plate. The follow-up (secondary) screen tested active chemical-pairs in concentration series, as well as a few additional assays not tested in the primary screen, some selected negative inactives, and several cases re-run in the concentration series for confirmatory purposes.

Sequence of Glucocorticoid receptor (Homo sapiens) (P04150 whole entry, looked up): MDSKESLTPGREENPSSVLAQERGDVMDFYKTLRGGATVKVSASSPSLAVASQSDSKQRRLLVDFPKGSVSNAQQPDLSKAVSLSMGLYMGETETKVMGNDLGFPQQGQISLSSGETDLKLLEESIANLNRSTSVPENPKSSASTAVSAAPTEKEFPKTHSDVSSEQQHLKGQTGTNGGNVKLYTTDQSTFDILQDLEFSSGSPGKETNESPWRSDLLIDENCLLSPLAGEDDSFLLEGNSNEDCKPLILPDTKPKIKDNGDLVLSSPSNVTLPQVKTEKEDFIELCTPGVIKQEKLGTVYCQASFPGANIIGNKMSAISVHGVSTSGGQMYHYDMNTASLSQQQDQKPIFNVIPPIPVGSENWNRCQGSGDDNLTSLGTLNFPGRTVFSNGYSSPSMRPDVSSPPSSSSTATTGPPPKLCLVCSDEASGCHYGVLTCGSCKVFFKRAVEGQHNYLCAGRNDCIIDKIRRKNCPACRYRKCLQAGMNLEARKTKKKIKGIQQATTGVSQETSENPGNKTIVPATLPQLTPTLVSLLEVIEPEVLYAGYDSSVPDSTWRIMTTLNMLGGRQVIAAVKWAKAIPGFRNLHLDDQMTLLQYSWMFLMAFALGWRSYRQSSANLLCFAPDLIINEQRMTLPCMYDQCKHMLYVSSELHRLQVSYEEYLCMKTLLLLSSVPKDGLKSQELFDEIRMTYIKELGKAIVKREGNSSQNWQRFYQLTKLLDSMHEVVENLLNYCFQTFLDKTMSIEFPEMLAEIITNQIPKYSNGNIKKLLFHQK

Structure (SMILES) | outcome | AC50
CCNC(=O)NC(=O)C(C#N)=NOC | inactive | 
N#Cc1c(Cl)cccc1Cl | inactive | 
CC(C)=CC1C(C(=O)OCc2coc(Cc3ccccc3)c2)C1(C)C (stereo unspecified) | inactive | 
OC(c1ccc(Cl)cc1)(c1ccc(Cl)cc1)C(Cl)(Cl)Cl |  | 6.9 µM (active)
CCCCOCN(C(=O)CCl)c1c(CC)cccc1CC |  | 8.18 µM (active)
CCOC(=O)C(C)OC(=O)c1cc(Oc2ccc(C(F)(F)F)cc2Cl)ccc1[N+](=O)[O-] (stereo unspecified) | inactive | 
CCN(CC)c1nc(C)cc(OP(=S)(OC)OC)n1 |  | 9.72 µM (active)
CCCCC(C#N)(Cn1cncn1)c1ccc(Cl)cc1 (stereo unspecified) | inactive | 
N#Cc1c[nH]cc1-c1cccc2c1OC(F)(F)O2 |  | 1.57 µM (active)
CCCN(CC)CC1COC2(CCC(C(C)(C)C)CC2)O1 (stereo unspecified) | inactive | 
CC(C)Oc1cccc(NC(=O)c2ccccc2C(F)(F)F)c1 | inactive | 
CCCCC(O)(Cn1cncn1)c1ccc(Cl)cc1Cl (stereo unspecified) |  | 1.29 µM (active)
CC(C)C1(C)N=C(c2ncccc2C(=O)O)NC1=O (stereo unspecified) | inactive | 
CC(C)(C)C(=O)C(Oc1ccc(Cl)cc1)n1cncn1 (stereo unspecified) | inactive | 
CC1(C)C(C=C(Cl)Cl)C1C(=O)OC(C#N)c1cccc(Oc2ccccc2)c1 (stereo unspecified) | inactive | 
COP(=S)(OC)Oc1ccc([N+](=O)[O-])c(C)c1 |  | 9.62 µM (active)
